About 5,100 (1.5%) of roughly 340,000 compounds were called active. The list comes from a sample in which actives are over-represented; it also holds similar structures and randomly drawn compounds. Values without a mark were called inactive.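 Rule for the calls: active = mean Tm shift, scaled 0 neutral to 100 positive control, at about 1.3% or above, every replicate too (limit read from the data); inconclusive = no clear call, values can overlap the other calls; inactive = the rest.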
Each compound was assayed against Fibroblast growth factor 22 (Homo sapiens) (UniProt Q9HCT0) (assay: FGF22 ligand-induced thermal stabilization – biophysical, thermal shift, single point, FGF22 synaptogenesis inhibitor project, primary screen (AID 651658)). Details: recombinant FGF22 thermal shift, SYPRO orange fluorescence; at 9.99 µM; active compounds read high; percent of sucrose octasulfate shift, DMSO zero.
Chain of Fibroblast growth factor 22 (Homo sapiens) (Q9HCT0 whole entry, looked up): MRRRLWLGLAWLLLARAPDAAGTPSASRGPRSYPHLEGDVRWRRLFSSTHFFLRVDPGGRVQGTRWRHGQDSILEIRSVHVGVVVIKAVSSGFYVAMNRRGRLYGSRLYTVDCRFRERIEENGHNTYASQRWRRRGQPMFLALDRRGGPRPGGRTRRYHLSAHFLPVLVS

Row | SMILES | activity (Tm shift, normalised)
1 | COc1ccc2c3c(n(C)c2c1)[C@H](CO)N(C(=O)NC(C)C)CC31CN(CC2CCCCC2)C1 | -0.103%
2 | CO[C@@H]1CN(C)C(=O)c2cc(NS(C)(=O)=O)ccc2OC[C@@H](C)N(C(=O)C2CCC2)C[C@@H]1C | -0.13%
3 | CCCCN(C(=O)c1nn(C)c(=O)c2ccccc12)c1c(N)n(CCC)c(=O)[nH]c1=O | 0.011%
4 | CO[C@H]1CN(C)C(=O)c2ccc(NC(=O)C3CCCC3)cc2OC[C@H](C)N(C(=O)CC2CC2)C[C@@H]1C | 0.031%
5 | Cc1ccc(CN2CCN(Cc3cn(C)nc3-c3ccccc3)CC2CCO)o1 (configuration not stated) | -0.412%
6 | CN(C)C(=O)C[C@H]1C[C@@H]2c3cc(NC(=O)NC4CCCCC4)ccc3O[C@@H]2[C@@H](CO)O1 | -7.03%
7 | C=CCc1ccc(OCC(O)CN2CCN(Cc3ccccc3)CC2)c(OC)c1 (configuration not stated) | 43.3% (active)
8 | Cn1nc(C(F)(F)F)c(-c2ccc(F)cc2)c1NC(=O)CSCC(=O)O | -0.085%
9 | Cc1ccc(CN2CCN(/N=C/c3cccnc3)CC2)c(C)c1 | 0.311%
10 | S=C(Cc1ccc(Cl)cc1)N1CCOCC1 | 43.7% (active)
11 | O=C(c1ccc(F)cc1)N1CC2(C1)[C@H](c1ccccc1)[C@@H](CO)N2Cc1ccccn1 | -0.271%
12 | CC(C)NC(=O)Nc1ccc2c(c1)C(=O)N([C@H](C)CO)C[C@H](C)[C@H](CN(C)C(=O)CCC(F)(F)F)OCCCC[C@H](C)O2 | -0.429%
13 | c1cc(-c2ccc3[nH]ccc3c2)n2ccnc2c1 | 43.4% (active)
14 | COc1ccc2c3c([nH]c2c1)[C@@H](CO)NCC31CN(S(=O)(=O)c2cccs2)C1 | 0.072%
15 | O=C(N/N=C/c1ccc(Cl)c(Cl)c1)c1ccc2nc[nH]c2c1 | 1.65% (active)
16 | Cc1ccc(S(=O)(=O)NCC[C@H]2CC[C@H](NC(=O)c3ccccn3)[C@@H](CO)O2)cc1 | -0.462%
17 | COc1cc(C(=O)NCc2ccncc2)cc(Br)c1OCc1ccccc1 | -0.2%
18 | CC(C)NC(=O)Nc1ccc2c(c1)C(=O)N([C@@H](C)CO)C[C@@H](C)[C@H](CN(C)C)OCCCC[C@H](C)O2 | -0.748%
19 | CCc1cc(-c2n[nH]c(=S)n2CC(C)C)cs1 | -0.833%
20 | CCNS(=O)(=O)c1ccc(CCC(=O)N2CCN(c3ccc(OC)cc3)CC2)cc1 | 0.369%
21 | C[C@H]1CCCCO[C@@H](CN(C)C(=O)Cc2ccccc2)[C@@H](C)CN([C@@H](C)CO)C(=O)c2cc(NC(=O)c3ccccc3)ccc2O1 | -0.058%
22 | Cc1nc2ccc(NC(=O)c3cccc(S(=O)(=O)N4CCOCC4)c3)cc2s1 | 1.04%
23 | CC(C)c1nc2sc3c(c2c(=O)n1N)CC(C)(C)OC3 | 42.9% (active)
24 | CO[C@H]1CN(C)C(=O)c2cc(NC(=O)Nc3ccc4c(c3)OCO4)ccc2OC[C@@H](C)NC[C@@H]1C | -0.132%
25 | CC[N+]1(CC)CC2=Cc3ccccc3CC2C1 (configuration not stated) | 43.3% (active)
26 | C[C@@H]1CN([C@@H](C)CO)C(=O)c2cc(NC(=O)CCCCCC(=O)Nc3ccccc3N)ccc2O[C@@H](C)CCCCO[C@@H]1CN(C)CC1CCCCC1 | -0.209%

Row | SMILES | activity (Tm shift, normalised)
27 | C[C@H]1CCCCO[C@@H](CN(C)Cc2ccccc2)[C@@H](C)CN([C@@H](C)CO)C(=O)c2cc(NC(=O)Cc3ccccc3)ccc2O1 | -0.273%
28 | COc1cccc(NC(=O)C[C@@H]2CC[C@H]3[C@@H](COc4ccc(NC(=O)C5CCOCC5)cc4C(=O)N3C)O2)c1 | -0.165%
29 | O=C(O)CSCC(=O)Nc1ccc(C(F)(F)F)cc1 | 43% (active)
30 | COCC(=O)N1CC2(C1)CN(C(=O)COC)[C@@H](CO)c1c2c2ccc(OC)cc2n1C | -0.043%
31 | O=C(COC(=O)c1ncc(Cl)c(Cl)c1Cl)NC1CCS(=O)(=O)C1 (configuration not stated) | 0.023%
32 | CCOc1ccc(CCNC(=O)Nc2ccccc2)cc1OCC | -0.025%
33 | COc1ccc2c3c([nH]c2c1)[C@H](CO)N(Cc1ccccc1)CC31CCN(C(=O)c2ccccn2)CC1 | -0.204%
34 | COCCn1cnc2c1c(=O)n(Cc1ccc(Br)cc1)c(=O)n2Cc1ccccc1 | 0.138%
35 | CCc1ccccc1NC(=O)CN(C)S(=O)(=O)c1ccc2c(c1)c(=O)n(C)c(=O)n2C | -0.036%
36 | COc1ccc(N2CCN(C(=O)COC(=O)c3cccc(S(=O)(=O)Nc4ccccc4OC)c3)CC2)cc1 | -0.159%
37 | COC(=O)C1=C(N)Oc2cc(C)[nH]c(=O)c2C1c1ccc(Cl)cc1 (configuration not stated) | -0.032%
38 | COc1ccc(NC(=O)Nc2ccc3c(c2)C(=O)N([C@H](C)CO)C[C@H](C)[C@@H](CN(C)Cc2ccc(C(=O)O)cc2)OCCCC[C@H](C)O3)cc1 | -0.009%
39 | C[C@@H]1CCCCO[C@H](CN(C)S(=O)(=O)c2cccs2)[C@@H](C)CN([C@@H](C)CO)C(=O)c2cc(NC(=O)NC3CCCCC3)ccc2O1 | -0.096%
40 | CCCN1C[C@@H](C)[C@@H](OC)CN(C)C(=O)c2ccc(NC(=O)Nc3cccc(F)c3)cc2OC[C@@H]1C | -0.405%
41 | O=C(Nc1ccc(Cl)cc1)Nc1ccc(Oc2cccnc2)nc1 | 0.04%
42 | CN(C)C(CNC(=O)Cc1ccc([N+](=O)[O-])cc1)c1ccccc1 (configuration not stated) | 42.9% (active)
43 | COc1ccc(Cn2c(-c3ccc(Cl)cc3)c[n+]3ccccc23)cc1 | 44% (active)
44 | CCC(=O)N1CCCCN2[C@H](CO)[C@@H](c3ccc(-c4cccnc4)cc3)[C@H]2C1 | 0.191%
45 | CO[C@@H]1CN(C)C(=O)c2cc(NC(=O)CC(F)(F)F)ccc2OC[C@H](C)N(S(=O)(=O)c2cn(C)cn2)C[C@H]1C | -0.268%
46 | O=C(COc1ccc(Br)cc1)OCC(=O)c1ccc[nH]1 | -0.019%
47 | COc1ccc([Si](C)(C)[C@@H]2[C@@H](CCO)O[C@]3(C(=O)N(Cc4ccccc4)c4ccc(N5CCC5=O)cc43)[C@H]2C)cc1 | 1.09%
48 | C[C@H](CO)N1C[C@H](C)[C@@H](CN(C)C(=O)Cc2ccncc2)Oc2ncc(C3=CCCCC3)cc2C1=O | 0.188%
49 | C[C@@H]1CN([C@H](C)CO)C(=O)c2cc(NC(=O)Nc3ccc(C(F)(F)F)cc3)ccc2O[C@@H](C)CCCCO[C@@H]1CN(C)Cc1ccc(C(F)(F)F)cc1 | 0.296%
50 | C[C@H](CO)N1C[C@H](C)[C@H](CN(C)CC2CCCC2)Oc2ncc(-c3ccc(F)cc3)cc2C1=O | -0.41%
51 | COc1ccc(NC(=O)CCNS(=O)(=O)c2ccc3c(c2)c(=O)n(C)c(=O)n3C)cc1OC | -0.132%
52 | Cc1noc(C)c1S(=O)(=O)Nc1ccc2c(c1)C(=O)N([C@@H](C)CO)C[C@@H](C)[C@H](CN(C)C(=O)NC(C)C)OCCCC[C@@H](C)O2 | -0.227%

Row | SMILES | activity (Tm shift, normalised)
53 | COc1ccc(C2NC(=O)N(C)C(C)=C2[N+](=O)[O-])cc1 (configuration not stated) | 0.013%
54 | O=C(Nc1ccccc1F)N[C@H]1C=C[C@H](CC(=O)N2CCCCC2)O[C@H]1CO | 0.391%
55 | CCOc1ccc(NC(=O)COc2ccc(C(=O)NC3CCCc4ccccc43)cc2OC)cc1 (configuration not stated) | 0.171%
56 | Cc1cc(C(=O)Nc2ccc3c(c2)C(=O)N(C)[C@@H]2CC[C@H](CC(=O)NC4CCCC4)O[C@@H]2CO3)no1 | 0.414%
57 | COc1ccc(OC)c(NC(=O)CSc2nc(-c3ccccc3)cc(=O)[nH]2)c1 | -0.146%
58 | O=C(C[C@H]1C[C@@H]2c3cc(NC(=O)Nc4ccc(C(F)(F)F)cc4)ccc3O[C@@H]2[C@@H](CO)O1)NCC1CC1 | 5.86% (active)
59 | COc1ccc(C2c3c(C)nn(-c4ccccc4)c3NC(=O)N2c2ccccc2)cc1 (configuration not stated) | 42.9% (active)
60 | Cc1ccc(S(=O)(=O)N[C@H]2CC[C@H](CC(=O)O)O[C@H]2CO)cc1 | 0.52%
61 | CCn1c(C(C)C)n[nH]c1=S | 43.3% (active)
62 | CN(C)C(=O)C[C@@H]1CC[C@H]2[C@@H](COC[C@H](O)CN2S(=O)(=O)c2ccccc2)O1 | -0.015%
63 | CN1c2ccc(C3=CCCCC3)cc2[C@@H]2[C@@H](CCN2S(=O)(=O)c2ccccc2F)[C@H]1CO | -0.132%
64 | COC(=O)C1=C(C)N(C)C(=O)NC1c1ccc([N+](=O)[O-])o1 (configuration not stated) | 43.8% (active)
65 | COc1cccc(-c2ccc3c(c2)[C@@H]2[C@@H](CCN2S(=O)(=O)C2=NC(C)C=N2)[C@@H](CO)N3C)c1 (some centres not stated) | -0.294%
66 | C[C@@H]1CN([C@@H](C)CO)C(=O)Cc2cc(NS(C)(=O)=O)ccc2O[C@H]1CN(C)S(=O)(=O)c1ccc(F)cc1 | 0.13%
67 | COCCN(Cc1nc(-c2ccc(C(F)(F)F)cc2)no1)C(C)C | 0.251%
68 | CC(=O)c1c(C)[nH]c(C(=O)Nc2cc(S(=O)(=O)N(C)C)ccc2C)c1C | 43.3% (active)
69 | COc1ccc2c3c(n(C)c2c1)[C@@H](CO)N(C(=O)NC1CCCC1)CC31CCN(C(C)=O)CC1 | -0.236%
70 | CC(C)c1cc(C(=O)NC2CCCCCC2)c2ccccc2n1 | -0.159%
71 | Cc1noc(C)c1NC(=O)N[C@H]1C=C[C@@H](CC(=O)Nc2ccccc2)O[C@H]1CO | -0.156%
72 | C/C=C/c1ccc2c(c1)O[C@H](CN(C)C(=O)Cc1ccccn1)[C@H](C)CN([C@H](C)CO)S2(=O)=O | -0.272%
73 | CN1C(=O)c2cc(NC(=O)c3ccc(F)cc3)ccc2OC[C@H]2O[C@H](CC(=O)N3CCOCC3)CC[C@@H]21 | -0.26%
74 | CCCN(C)C[C@@H]1OCCCC[C@@H](C)Oc2ccc(NS(=O)(=O)c3c(C)noc3C)cc2C(=O)N([C@H](C)CO)C[C@@H]1C | -0.518%
75 | COc1ccc2c3c(n(C)c2c1)[C@H](CO)N(C(C)=O)CC31CCN(Cc2cccnc2)CC1 | -0.052%
76 | O=C(c1ccc2c(c1)N(Cc1ccc(F)cc1)C(=O)c1ccccc1S2(=O)=O)N1CCN(c2ccccn2)CC1 | 44.2% (active)
77 | COC(=O)C1=C(N)Oc2c(oc(CO)cc2=O)C1c1c(F)cccc1Cl (configuration not stated) | 43.6% (active)
